# Methyltransferases = Primary Screen for Target Class Profiling of Small Molecule Inhibitors of Methyltransferases. purified enzyme, MTase-Glo SAH luminescence; active compounds read low. calls only at 40 µM. 3.9% of 25,000 active. AID 1745853, 2022; call rule not given here
#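 Each enzyme was assayed with SAM and its substrate. SAH formation detected by MTase-Glo luminescence; single-point 40 uM screen[…].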
# Numbers without * were called inactive; i = inactive; + = active, no number; ! = a repeat was not active. The sample as a whole holds a higher share of hits than the screen did. % is set by controls: 0 for no effect and ±100 for the full control effect.
SMILES,Methyltransferases
CC(C)(C)Sc1c(CC(C)(C)C(=O)O)n(Cc2ccc(Cl)cc2)c2ccc(OCc3ccc4ccccc4n3)cc12,+
C=C(C(=O)O)C1CC2=C(C)CCCC2(C)C[C@@H]1O (stereo partly drawn),i
CCc1ccccc1NC(=O)Cn1c(=O)oc2cc(S(=O)(=O)N3CCCCC3C)ccc21 (stereo not drawn),i
C[C@@]12C[C@]3(O)O[C@H](O1)[C@]1(COC(=O)c4ccccc4)[C@H]3C[C@@]12O[C@@H]1O[C@H](COC(=O)c2ccccc2)[C@@H](O)[C@H](O)[C@H]1O,i
C=C1C(=O)OC2/C=C(\CO)CC/C=C(\C=O)CC(OC(=O)CC(C)C)C12 (stereo not drawn),+
COc1ccc2cc3n(c2c1)CC(C)(C(=O)NC1CCCCCC1)N(Cc1cccs1)C3=O (stereo not drawn),i
CCOc1ccc(CNS(=O)(=O)c2cc3[nH]c(=O)[nH]c3cc2C)cc1OC,i
CN1CCN(CCCN2C(=O)c3ccc(-c4ccco4)n3CC2(C)C(=O)NC2CCCC2)CC1 (stereo not drawn),i
CC(C)CNC(=O)c1ccc2c(=O)n(CC(C)C)c3n[nH]c(=O)n3c2c1,i
C=C1C(=O)OC2C1CCC(=C)C1CC(OC(C)=O)C(=C)C12 (stereo not drawn),+
Cc1ccc(NC(=O)CCc2nnc3n(Cc4ccc(Cl)cc4)c(=O)c4ccccc4n23)cc1C,i
CCOc1ccc(N2C(=O)c3cc4sccc4n3CC2(C)C(=O)NC2CCCCCCC2)cc1 (stereo not drawn),i
COc1ccc2cc3n(c2c1)CC(C)(C(=O)NC1CCCC1)N(Cc1ccccc1C)C3=O (stereo not drawn),i
O=C(NCc1ccccc1)c1ccc2c(=O)n(-c3cccc(C(F)(F)F)c3)c(=S)[nH]c2c1,i
C=C1C(=O)O[C@H]2[C@H]1[C@@H](OC(=O)/C(C)=C\C)C[C@]1(C)O[C@@H]1[C@H]1O[C@H]1C(=C)[C@H]2O,i
CCCN1C(=O)c2ccc(-c3ccccc3)n2CC1(C)C(=O)NC1CCCCC1 (stereo not drawn),i
Cc1ccc(NC(=O)Cn2c(=O)oc3cc(S(=O)(=O)N4CC(C)CC(C)C4)ccc32)c(Cl)c1 (stereo not drawn),i
O=C(O)/C=C/c1ccc(-c2ccc(O)c(C34CC5CC(CC(C5)C3)C4)c2)cc1,+
CCN1CCC(n2cc(CNc3cc(Cl)c4ncc(C#N)c(Nc5ccc(F)c(Cl)c5)c4c3)nn2)CC1,+
COc1ccccc1CNC(=O)CNC(=O)C1(C)Cn2c(cc3ccccc32)C(=O)N1C (stereo not drawn),i
CC(C)COC(=O)c1ccc2c(c1)C1C=CCC1C(c1ccc(Cl)cc1)N2 (stereo not drawn),i
COc1ccccc1CNC(=O)C1(C)Cn2nc(-c3ccccc3)cc2C(=O)N1c1ccc(Cl)cc1C (stereo not drawn),i
O=C(NCCc1ccco1)c1cc2n(n1)CCCN(Cc1cccc(F)c1)C2=O,i
O=C(NCc1cccnc1)c1ccc2c(=O)nc3c(-c4ccccc4)n[nH]n3c2c1,i
O=C(O)c1ccc2c(c1)C1C=CCC1C(c1ccc(Cl)cc1)N2 (stereo not drawn),+
SMILES,Methyltransferases
O=C(c1ccc(Nc2nccc(-c3cc4ccccc4s3)n2)cc1)N1CCC(N2CCCC2)CC1,+
Cn1c(=O)c2ccc(C(=O)NC3CCCC3)cc2n2c(SCc3ccc(Cl)cc3)nnc12,i
N#Cc1cccnc1-c1cccc(C(=O)NCCNC(=O)c2ccccc2)c1,i
COc1ccc(-c2cc3n(n2)CC(C)(C(=O)NCc2ccccc2OC)N(c2cc(C)ccc2C)C3=O)cc1 (stereo not drawn),i
CCOC(=O)C1CCN(C(=O)CN(C)S(=O)(=O)c2ccc3[nH]c4c(c3c2)CCCC4)CC1,i
O=C(CCn1ccc2cc(S(=O)(=O)N3CCCCC3)ccc21)NCc1cccnc1,i
CCOC(=O)CNC(=O)N1CCn2cccc2C1C (stereo not drawn),i
CCOC(=O)c1cc2n(n1)CC(C)(C(=O)NCCCOC)N(Cc1ccc3c(c1)OCO3)C2=O (stereo not drawn),i
CC(C)CCn1c(=O)c2ccccc2n2c(=O)n(Cc3cccc(F)c3)nc12,i
O=C(Cc1c[nH]c2ccccc12)NCCc1c[nH]c2ccc(Cl)cc12,i
CC(C)CCNC(=O)C1(C)Cn2nc(C(=O)NCc3ccccc3Cl)cc2C(=O)N1C (stereo not drawn),i
O=C(Cn1nc2n(CCc3ccccc3)c(=O)c3ccccc3n2c1=O)Nc1ccc(F)cc1F,i
COC(=O)c1ccc(COc2ccc3c(-c4ccccc4)cc(=O)oc3c2C)o1,i
CC1(C(=O)NC2CCCCCCC2)Cn2c(cc3occc32)C(=O)N1Cc1ccccn1 (stereo not drawn),i
O=C1c2cc3sccc3n2CC(C(=O)NC2CCCCCCC2)(c2ccccc2)N1Cc1ccccc1 (stereo not drawn),i
CC(C)CCNC(=O)C1(C)Cn2nc(C(=O)NCc3ccc4c(c3)OCO4)cc2C(=O)N1C (stereo not drawn),i
COCCN1CCCC(c2[nH]ccc2C(=O)NCCc2nc3ccccc3[nH]2)C1 (stereo not drawn),i
Clc1ccc2c(c1)C1C=CCC1C(c1cccc3ccccc13)N2 (stereo not drawn),i
Nc1ncnc2c1ncn2[C@@H]1O[C@H](CO)C[C@H]1O,i
CC1(C(=O)NC2CCCCCC2)Cn2c(cc3ccccc32)C(=O)N1Cc1ccc2c(c1)OCO2 (stereo not drawn),i
COc1cc2c(cc1-c1c(C)noc1C)ncc1[nH]c(=O)n(C(C)c3ccccn3)c12 (stereo not drawn),+!
CC1CCCC(NC(=O)C2(C)Cn3c(cc4sccc43)C(=O)N2Cc2ccccc2Cl)C1C (stereo not drawn),i
CC1(C)CCC2=C(O1)c1ccccc1C(=O)C2=O,+
CCCN1C(=O)c2c(C(=O)NCc3ccc(OC)cc3)ncn2CC1(C)C(=O)NC1CCCC1 (stereo not drawn),i
COc1ccc(CCN2C(=O)c3cc4ccccc4n3CC2(C)C(=O)NCc2ccccc2)cc1OC (stereo not drawn),i
SMILES,Methyltransferases
C[C@@H]1O[C@@H](OC[C@H]2O[C@@H](OCc3ccccc3)[C@H](O)[C@@H](O)[C@@H]2O)[C@H](O)[C@H](O)[C@H]1O,+
COc1ccc(CCN2C(=O)c3cc4ccccc4n3CC2(C)C(=O)NC2CCCCC2)cc1OC (stereo not drawn),i
CCCn1c(=O)c2ccc(C(=O)NC3CCCCC3)cc2n2c(=O)n(Cc3ccccc3C)nc12,i
CCCCN1C(=O)c2cc(C(=O)NCc3cc(OC)ccc3OC)nn2CC1(C)C(=O)NC1CCCC1 (stereo not drawn),i
COc1cccc(-c2ccc([C@@H](Oc3cc(-c4ccc(C[C@H](N)C(=O)O)cc4)nc(N)n3)C(F)(F)F)cc2)c1,i
COc1ccc(N2CCN(CCNS(=O)(=O)c3ccc4[nH]c(=O)[nH]c4c3)CC2)cc1,i
Cc1ccc(C(=O)Cn2nc3n(Cc4ccccc4)c(=O)c4ccccc4n3c2=O)cc1,i
CN(C)CCCNC(=O)c1ccc(-c2cc(O)c3ncccc3c2)cc1,+
C=CCn1c(=O)c2ccc(C(=O)NC(C)C)cc2n2c(=O)n(CC(=O)NC(C)C)nc12,i
CC1(C(=O)NCc2ccccc2)Cn2c(cc3ccccc32)C(=O)N1CCC1=CCCCC1 (stereo not drawn),i

# High-throughput results as filed in PubChem BioAssay.
